Mdm2 MdmX PPI = human Mdm2/MdmX binding inhibition; SaOS-2 split-luciferase Mdm2/MdmX complementation, luminescence; inhibition, % at 8 µM; 3% of 330,000 active;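 active means inhibition of at least 50% at 8 µM in the primary screen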
Jurkat NFkB inh = inhibitors of the PMA/ionomycin-induced NF-kB reporter in Jurkat cells | PMA/ionomycin-induced NF-kB luciferase reporter, luminescence | inhibition, % at 4 µM | 0.53% of 330,000 active | AID 435003; in the data active means inhibition above about 50%
CSC inhib = cancer stem cell inhibition. cancer stem cell-like cells viability, luminescence. inhibition, % at 7.5 µM. 1.1% of 300,000 active. AID 2717; in the data active means inhibition above about 75%; inconclusive means no clear call, values can overlap the other calls; tested in HMLE shEcad cells
697 NFkB inh = inhibitors of the PMA/ionomycin-induced NF-kB reporter in 697 B cells | 697 B-cell NF-kB luciferase reporter, 16 h | inhibition, % at 4 µM | 0.33% of 330,000 active | AID 435022; in the data active means inhibition above about 35%
Gli-Sufu block = Gli-Sufu pathway antagonism; 0.74% of 340,000 active; Sufu-KO-LIGHT fibroblasts, Gli luciferase reporter luminescence; inhibition, % at 5 µM;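 active means inhibition above about 55%, limit read from the data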
aSyn UTR inh = 5' untranslated region of α-synuclein, MLPCN primary screen. 0.82% of 300,000 active. alpha-synuclein 5'UTR reporter, inhibitor activity. inhibition, % (tested at 7.5 µM); in the data active means inhibition above about 60%; inconclusive means no clear call, values can overlap the other calls;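 further: H4 neuroglioblastoma cells stably carrying SNCA 5'UTR luciferase fusion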
Mdm2-MdmX conf = confirmation of human Mdm2/MdmX interaction inhibitors. 55% of 10,000 active. Mdm2-MdmX binding, luminescent assay. shares compounds with Mdm2 MdmX PPI. AID 489028. inhibition, % at 8 µM; in the data active means inhibition above about 40%
FLuc counter = inhibits full-length luciferase, flagging false Mdm2/MdmX hits | inhibition, % at 8 µM | 77% of 6,200 active | AID 504607 | shares compounds with Mdm2 MdmX PPI | SaOS-2 full-length luciferase counterscreen, luminescence;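 active means mean inhibition at 8 µM reaching about 37%, which flags the compound as non-specific, limit read from the data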;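 further: p53-null SaOS-2 cells with luciferase driven by a doxycycline-inducible promoter; compound on cells about two nights before reading with doxycycline added after day one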
Hits are given with their value. Shown are actives, neighbours in structure and some others; about 4.5% of the full set was active somewhere.

Cc1ccc(OCCNC(=O)Cc2ccc(F)cc2)cc1 was read as Mdm2 MdmX PPI inactive, Jurkat NFkB inh inactive, CSC inhib inactive, 697 NFkB inh inactive, Gli-Sufu block inactive and aSyn UTR inh inactive.
C/C(=N\Nc1cccc2cccnc12)c1ccccc1O was read as Mdm2 MdmX PPI inactive, Jurkat NFkB inh inactive, CSC inhib inactive, 697 NFkB inh inactive, Gli-Sufu block inactive and aSyn UTR inh inactive.
`O=C(NCCCN1CCOCC1)C(=O)N/N=C/c1ccccc1` gave Mdm2 MdmX PPI inactive, Jurkat NFkB inh inactive, CSC inhib inactive, 697 NFkB inh inactive, Gli-Sufu block inactive and aSyn UTR inh inactive.
For CN(C)c1ccc(NC(=O)/C=C/c2c(Cl)cccc2Cl)cc1 the results were Mdm2 MdmX PPI 64.2, Jurkat NFkB inh inactive, 697 NFkB inh inactive, Gli-Sufu block inactive, aSyn UTR inh inactive, Mdm2-MdmX conf 69.1 and FLuc counter 50.3.
Screening COC(=O)c1ccc(C(NC(=O)OCc2ccccc2)/C(F)=C/[C@@H](C)C(=O)NCc2ccc(OC)c(OC)c2)cc1 (stereo partly drawn) returned Mdm2 MdmX PPI 89, Jurkat NFkB inh inactive, CSC inhib inactive, 697 NFkB inh inactive, Gli-Sufu block inactive and Mdm2-MdmX conf inactive.
`Cc1oc2c(cc(NS(=O)(=O)c3ccc(F)cc3)c3ccccc32)c1C(=O)O` gave Mdm2 MdmX PPI inactive, Jurkat NFkB inh inactive, 697 NFkB inh inactive, Gli-Sufu block inactive and aSyn UTR inh inactive.
`COc1cc2c(cc1OC)-c1cc(Nc3ccc4c(c3)OCCO4)nc(=O)n1CC2` gave Mdm2 MdmX PPI 68, Jurkat NFkB inh inactive, CSC inhib inactive, 697 NFkB inh inactive, Gli-Sufu block inactive, aSyn UTR inh inactive, Mdm2-MdmX conf 45 and FLuc counter 52.
CCc1ccc(NC(=O)COc2ccc(/C=C(/C#N)c3nc4ccccc4[nH]3)cc2OC)cc1 was read as Mdm2 MdmX PPI 100, Jurkat NFkB inh inactive, CSC inhib inactive, 697 NFkB inh inactive, Gli-Sufu block inactive, aSyn UTR inh inactive, Mdm2-MdmX conf 81 and FLuc counter 53.
Screening Cc1ccc(C(=O)NNC(=O)CSc2n[nH]c(-c3cccnc3)n2)cc1 returned Mdm2 MdmX PPI inactive, Jurkat NFkB inh inactive, CSC inhib inactive, 697 NFkB inh inactive, Gli-Sufu block inactive and aSyn UTR inh inactive.
For CCCCNc1c(-c2ccc(OC)c(SC3CCCCC3)c2)nc2cnccn12 the results were Mdm2 MdmX PPI inactive, Jurkat NFkB inh inactive, CSC inhib inactive, 697 NFkB inh inactive, Gli-Sufu block inactive and aSyn UTR inh inactive.
O=[N+]([O-])c1ccc(Cl)cc1Sc1nc2ccccc2o1 was read as Mdm2 MdmX PPI 54, Jurkat NFkB inh inactive, CSC inhib inactive, 697 NFkB inh inactive, Gli-Sufu block inactive, aSyn UTR inh 69 and Mdm2-MdmX conf inactive.
Screening O=C(Nc1ccc(Br)cn1)c1cccc2ccccc12 returned Mdm2 MdmX PPI 56.3, Jurkat NFkB inh inactive, CSC inhib inactive, 697 NFkB inh inactive, Gli-Sufu block inactive, aSyn UTR inh inactive, Mdm2-MdmX conf 50.3 and FLuc counter 80.6.
Screening CCN(CC)CCNC(=O)c1cc2c(s1)-c1ccccc1SC2 returned Mdm2 MdmX PPI 63.6, Jurkat NFkB inh inactive, CSC inhib inactive, 697 NFkB inh inactive, Gli-Sufu block inactive, aSyn UTR inh inactive, Mdm2-MdmX conf 48.4 and FLuc counter 78.6.
`Cc1sc2nc(C3CC3)nc(SCC(=O)N3CCCc4ccccc43)c2c1C` gave Mdm2 MdmX PPI 70.6, Jurkat NFkB inh inactive, CSC inhib inactive, 697 NFkB inh inactive, aSyn UTR inh inactive and Mdm2-MdmX conf inactive.
`CCC1CCc2c(sc3nc(SCC(=O)NCc4ccco4)n(-c4ccccc4)c(=O)c23)C1` (stereo not drawn) gave Mdm2 MdmX PPI 55.5, Jurkat NFkB inh inactive, CSC inhib inactive, 697 NFkB inh inactive, Gli-Sufu block inactive, aSyn UTR inh inactive and Mdm2-MdmX conf inactive.
For O=C(c1cccc([N+](=O)[O-])c1)c1ccc2[nH]c(=O)[nH]c2c1 the results were Mdm2 MdmX PPI inactive, Jurkat NFkB inh inactive, CSC inhib inactive, 697 NFkB inh inactive, Gli-Sufu block inactive and aSyn UTR inh inactive.

Bioassay records from PubChem.
